Assay results reported in PubChem BioAssay AID1566 (Sanford-Burnham Center for Chemical Genomics, 2009).
Hit rate of the full screen: of about 290,000 compounds, about 1,800 (0.62%) were called active. This is one part of a sample in which actives are shown more often than they occur. No stated cut-off is given here; in the data, active means inhibition above about 50%; inactive means the rest.

Experiment: inhibition of NOD2-driven NF-kB reporter – cell-based, luminescence, uHTS, HEK293 (AID 1566)
Conditions: HEK293 NOD2/NF-kB luciferase reporter, at 4 µM, active compounds read high

inhibition, inactive:
Cc1ccc(NC(=O)c2cc(C)n(-c3cccc(C)c3)c2C)cc1 -26.4%, Cc1cc(-c2csc(N)n2)c(C)n1Cc1ccco1 1.7%, CC(C)OC(=O)Nc1ccc(Oc2c(F)c(F)c(F)c(F)c2F)cc1 -5.3%, CCOC(=O)c1sc2nc(C)nc(NCc3ccccc3)c2c1C 22%, Cc1cc(/C=C2\SC(=O)N(C)C2=O)c(C)n1-c1ccc(O)cc1 0.7%, Cc1cnc(C(=O)Nc2ccc(N3CCOCC3)cc2)cn1 -3.6%, CCCCNC1=CC(=O)C(=O)c2ccccc21 -26.1%, CCCCCCCC(=O)N/N=C/c1ccc([N+](=O)[O-])o1 16.9%, Cc1nc(SCc2cccc(C(=O)O)c2)nc2c1CCCC2 11%, CCn1c(SCC(=O)N2CCN(c3ccccc3)CC2)nnc1-c1c[nH]c2ccccc12 6.3%, Cc1ccc(C(=O)O/N=C(\N)c2ccccn2)cc1 -94.8%, COc1ccc(CC(=O)Nc2nc(-c3ccc(F)c(F)c3)cs2)cc1 15.8%, Cc1ccc(NC(=O)N2CCCC2C(=O)Nc2ccc3c(c2)OCCO3)cc1 (stereo unspecified) -15.1%, COc1ccc(NC(=O)CSc2nc3nc(-c4cccs4)cc(C(F)(F)F)c3c(=O)[nH]2)c(OC)c1 22.2%, Cc1cc(C(=O)NCc2cccs2)ccc1[N+](=O)[O-] 0.2%, O=c1sc2ccccc2c(N2CCOCC2)c1[N+](=O)[O-] 8.4%, CC(C)Cc1nc(N2CCN(C(=O)c3ccco3)CC2)c(C#N)c2c1CCC2 13.3%, Cc1ccc(N=C2C(=O)Nc3ccccc32)cc1 4%, CCn1cnc2cc(NS(=O)(=O)c3ccc(OC)c(OC)c3)ccc21 0%, C/C(=N\NC(=O)NC1CCCCC1)c1ccco1 -11.6%

inhibition, active:
O=C(NC1=NCCS1)C1COc2ccccc2O1 (stereo unspecified) 63.1%, Cc1oc(-c2ccc(Cl)cc2)nc1CS(=O)CC(=O)NCCCN1CCN(Cc2ccccc2)CC1 (stereo unspecified) 61.5%, Cc1ccc2nc(NC(=O)CCCC(=O)O)sc2c1 54.8%, CCOC(=O)C1=C(c2ccccc2)O/C(=C(/C#N)C(F)(F)F)S1 51.4%, CN1/C(=C\C=C(/C#N)C(=O)Nc2ccc(Cl)cc2)C(C)(C)c2ccccc21 50.6%, CCOc1ccc(C(=O)CSCCC(=O)O)cc1 53.4%
